This is an account of results in PubChem BioAssay (Tox21).

The structures appear in SMILES notation. Where “and” joins values, the source holds several entries; their conditions need not be identical. Identical values can stand only once. Inconclusive results are not listed. Entries that show only a call come without a potency. Calls of active or inactive are those of the source. Calls follow the shape of the dose curve; as a rule, active = well fitted inhibition curve with a large enough effect in the repeat runs; inconclusive = weak or mixed curves; inactive = no such curve, though single readings can be large or run the other way.
Potency is read from the fitted curve at half-maximal effect.

Estrogen receptor (Homo sapiens), sequence (P03372 whole entry, looked up): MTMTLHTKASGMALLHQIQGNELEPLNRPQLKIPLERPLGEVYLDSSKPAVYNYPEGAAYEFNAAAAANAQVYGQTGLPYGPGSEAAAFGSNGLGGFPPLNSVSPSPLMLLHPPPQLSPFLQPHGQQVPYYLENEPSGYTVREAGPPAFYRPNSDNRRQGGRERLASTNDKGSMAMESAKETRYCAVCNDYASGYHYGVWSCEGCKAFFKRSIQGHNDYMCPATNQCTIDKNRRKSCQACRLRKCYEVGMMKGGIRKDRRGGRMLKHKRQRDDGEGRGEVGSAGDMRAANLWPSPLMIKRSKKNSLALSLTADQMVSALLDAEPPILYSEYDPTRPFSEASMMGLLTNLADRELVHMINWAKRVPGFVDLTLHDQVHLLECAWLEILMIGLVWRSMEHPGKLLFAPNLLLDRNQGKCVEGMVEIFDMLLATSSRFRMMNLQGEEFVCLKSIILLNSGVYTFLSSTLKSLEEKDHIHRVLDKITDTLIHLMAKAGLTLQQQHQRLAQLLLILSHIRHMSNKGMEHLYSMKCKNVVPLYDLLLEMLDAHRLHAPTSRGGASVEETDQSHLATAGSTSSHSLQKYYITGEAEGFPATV

This test addresses Estrogen receptor (Homo sapiens) (UniProt P03372). The test can be described thus: qHTS assay to identify small molecule antagonists of the estrogen receptor alpha (ER-alpha) signaling pathway using the BG1 cell line in the presence of 0.1 nM 17-beta-estradiol (AID 1259244). Also: nearly all actives have a fitted effect of over 50% in size. Particulars: VM7Luc4E2 (BG1) ERE-luciferase, antagonist mode, 0.1 nM E2, 22 h; series mostly up to 92.4 µM. The text has this:
National Center for Advancing Translational Sciences [NCATS]
NIH Chemical Genomics Center [NCGC]
U.S. Environmental Protection Agency [EPA]
National Institutes of Environmental Health Sciences [NIEHS]
National Toxicology Program [NTP]
U.S. Food and Drug Administration [FDA]
Estrogen receptor (ER), a member of the nuclear hormone receptor plays an important role in development, metabolic homeostasis and reproduction. Two subtypes of ER, ER-alpha and ER-beta, have similar expression patterns with some uniqueness in both types. Endocrine disrupting chemicals (EDCs) and their interactions with steroid hormone receptors like ER causes disruption of normal endocrine function. Therefore, it is important to understand the effect of environmental chemicals in ER signaling pathway. For identifying ER antagonists, VM7Luc4E2 cell line was used to screen against Tox21 compound libraries.
VM7Luc4E2 cell line (provided by Denison MS, University of California) endogenously express full-length ER-alpha and is stably transfected with a plasmid containing four estrogen responsive elements (ERE) upstream of a luciferase reporter gene. The current screening for identification of ER-alpha inhibitors against Tox21 compound libraries used lower concentration (0.1 nM) of 17beta-Estradiol as a stimulator.
Tox21 Assay Protocol Summary:
VM7Luc4E2 cells were cultured in phenol red free assay medium containing 10% charcoal stripped FBS for 5 days prior to the assay. The cells were dispensed at 4,000 cells/well in 4 uL of assay medium into white wall/solid-bottom 1536-well plates (Corning Life Sciences, Corning, NY) using a Multidrop Combi (ThermoFisher Scientific, Waltham, MA) dispenser. After the assay plates were incubated at 37C and 5% CO2 for 24 hr, 23 nL of compounds dissolved in DMSO, positive controls or DMSO only was transferred to the assay plates by a Pintool station (Kalypsys, San Diego, CA). The transfer of compounds was followed by the addition of 1 uL of 0.1 nM (final concentration) agonist (17beta-Estradiol)/assay medium using a Flying Reagent Dispenser (FRD, Aurora Discovery, San Diego, CA). The plates were incubated at 37C and 5% CO2 for 22 hr. For luciferase reporter gene assay, 4 uL of ONE-Glo reagent (Promega Corporation, Madison, WI) was added to each well using the FRD and after 30 min incubation at room temperature luminescence intensity was measured using ViewLux plate reader (PerkinElmer, Shelton, CT).
Background: qHTS replaces the single test concentration by a dilution series.
On to `COCC(=O)N(c1c(C)cccc1C)C(C)C(=O)OC` (stereo not given), for which the Potency result is “inactive”.
Consider `CCC(=O)C(CC(C)N(C)C)(c1ccccc1)c1ccccc1` (stereo not given), for which the Potency entry was “inactive”.
In the case of `C[N+](C)(C)Cc1ccccc1` it was “inactive”; in that of `Nc1ccc(-c2ccc(N)c(Cl)c2)cc1Cl`, 48.6 µM (active).
In the case of `Cc1cc(Cl)ccc1OCC(=O)O` it was “inactive”; in that of `CC(Cl)(Cl)C(=O)O`, “inactive”.
In the case of `O=P1(N(CCCl)CCCl)NCCCO1` (stereo not given) it was “inactive”; in that of `C1CCC(NC2CCCCC2)CC1`, “inactive”; in that of `CCNc1nc(Cl)nc(NCC)n1`, “inactive”.
As for `Cc1cc(-c2ccc(N)c(C)c2)ccc1N`, the Potency was 34.4 µM (active).
In the case of `Nc1ccc(Cl)cc1`, the Potency entry was “inactive”.
In the case of `O=C(O)c1nc(Cl)ccc1Cl` it was “inactive”; in that of `CCCCCCCCCCCCCC[P+](CCCCCC)(CCCCCC)CCCCCC`, 2.74 µM (active) and 3.09 µM (active) and 3.43 µM (active); in that of `C[C@]12CCC(=O)C=C1CC[C@@H]1[C@@H]2CC[C@]2(C)C(=O)CC[C@@H]12`, “inactive”.
In the case of `CC(=O)[O][Hg][c]1ccccc1` it was 2.71 µM (active) and 6.86 µM (active) and 8.41 µM (active); in that of `OCCOc1ccccc1`, “inactive”.
In the case of `Oc1ccccc1-c1ccccc1` it was “inactive”; in that of `O=C(O)C(Cl)Cl`, “inactive”; in that of `Nc1ccc(-c2ccc(N)cc2)cc1`, “inactive”.
For the molecule `COP(=O)(OC)OC=C(Cl)Cl`, the Potency result was “inactive”.
